Results reported in the supplement of paper PMC6805474.
Unmarked numbers belong to inactive results.

Test system: Schistosoma mansoni schistosomula (NMRI)
Assay: phenotypic severity score (0-4); higher = more antischistosomal effect, active = 2 or more
Conditions: 24 h; 10 µM
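Further: visual microscopic scoring of shape, motility and density changes versus 0.5% DMSO solvent controls, one point per descriptor, degeneracy or death scored 4, mean of duplicate wells.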

Compound | phenotypic severity score
O=C(Nc1ccc(F)c(-c2nc3cc(-c4ccccc4)cnc3[nH]2)c1)N1CCCC1 | 0
O=C(C(Cc1c[nH]c2ccccc12)NS(=O)(=O)c1ccc(Cl)cc1)N1CCCCC1 (centres undefined) | 0
N=C(N)c1ccc(-c2cc(-c3ccccc3)on2)cc1 | 2 (active)
Nc1ncc(-c2cn[nH]c2)cc1-c1nc2cc(Cl)cnc2[nH]1 | 0
NC(=O)c1cc(-c2ccsc2)ccc1OCCOc1ccccc1 | 0
CC(C)(C)n1nc(Cc2cccc3ccccc23)c2c(N)ncnc21 | 0
O=C([C@@H](c1ccc(Cl)cc1)c1cccnc1)N1CCN(c2ccc(C(F)(F)F)cc2)CC1 | 0
CCc1ccc([C@@H]2C[C@H](C(F)(F)F)n3ncc(C(=O)NCc4ccc(OC)cc4)c3N2)cc1 | 1
COc1ccc2nccc(NC(=O)C3CCN(CCc4ccc(Cl)cc4)CC3)c2n1 | 0
c1ccc(-c2cc(N3CCCCC3)c3ccccc3n2)nc1 | 1
O[C@@H](c1cc(C(F)(F)F)nc2c(C(F)(F)F)cccc12)[C@H]1CCCCN1 | 4 (active)
NS(=O)(=O)c1cccc(-c2ccc3ncc(N4CCOCC4)nc3c2)c1 | 0
Nc1ncnc2c1c(-c1cnc3ccccc3c1)nn2CC1CCNCC1 | 0
CO[C@H]1/C=C/O[C@@]2(C)Oc3c(C)c(O)c4c(O)c(/c(=C/NN5CCN(C)CC5)c(O)c4c3C2=O)=N\C(=O)/C(C)=C\C=C/[C@H](C)[C@H](O)[C@@H](C)[C@@H](O)[C@@H](C)[C@H](OC(C)=O)[C@@H]1C | 0
COc1ccc(-c2cnc3ccc(NCc4ccc(S(N)(=O)=O)cc4)nn23)cn1 | 0
c1coc(CNc2nc(N3CCCCC3)nc3ccccc23)c1 | 3 (active)
CCOC(=O)NC(=O)c1ccsc1NC(=O)c1nc2ccccc2s1 | 0
COc1ccc(Cn2cnc3c(-c4ccco4)nc(Cl)nc32)cc1 | 0
Cc1ccc(NC(=O)CC2COc3ccccc3O2)cc1Cl (centres undefined) | 0
O=C(NCCc1ccccc1)c1cc(-c2cccnc2)cnc1NCC1CC1 | 0

Compound | phenotypic severity score
CCN(CC)S(=O)(=O)c1ccc(Cl)c(C(=O)Nc2ccc3nc(C)sc3c2)c1 | 1
CCN(CC)C(=O)N1CCN(C)CC1 | 0
CC(C)n1ncc2c(C(=O)NCC(c3cccs3)N3CCOCC3)cc(-c3ccccc3)nc21 (centres undefined) | 2 (active)
Cc1nn(C)cc1C(C)Nc1nncc(-c2ccc(C(F)(F)F)cc2)n1 (centres undefined) | 0
c1ccc(Oc2ccc(-c3cc(N4CCOCC4)[nH]n3)cc2)cc1 | 0
Cc1cccnc1NC(=O)c1cccc(OCc2c(C)noc2C)c1 | 0
Cc1cc(OCC(=O)NCc2ccccc2)c2cc(Br)ccc2n1 | 0
O=C(Nc1nc(-c2ccccn2)cs1)C1CC1c1ccccc1F (centres undefined) | 0
CNC(=O)c1cc(S(=O)(=O)N2CCN(c3ccccn3)CC2)cs1 | 0
O=C(CN1CCOCC1)Nc1ccc2ncnc(Nc3ccc(OCc4cccc(F)c4)c(Cl)c3)c2c1 | 0
COc1ccccc1C(C)NCC(=O)Nc1cc(C(F)(F)F)ccc1Cl (centres undefined) | 0
Nc1ccc(C(=O)Nc2ccc(-c3nc4ccccc4o3)cc2)cc1 | 0
CC1CCCN(C(=O)C(C)Nc2cc(Cl)ccc2N2CCOCC2)C1 (centres undefined) | 0
CC(C)(C(=O)Nc1ccc(F)cc1)n1cc(-c2ccccc2F)cn1 | 0
COc1ccc(C2CC(c3cccs3)=NN2C(=O)c2ccco2)cc1OC (centres undefined) | 0
CO[C@@H](C(=O)N1Cc2[nH]nc(NC(=O)c3ccc(N4CCN(C)CC4)cc3)c2C1)c1ccccc1 | 0
CNc1snc(C)c1C(=O)NCCOc1ccc(OC)cc1 | 1
COc1ccc(-c2cnc3ccc(N4CCCC4)nn23)cc1OC | 2 (active)
Cc1ccc2nc(C)c(-c3ccn(Cc4ccccc4)n3)n2c1 | 3 (active)
